Screens: PubChem, National Center for Advancing Translational Sciences (NCATS)
RECQ1 inh-1 – RECQ1 (human) helicase inhibition. P46063. RECQ1 DNA unwinding, red fluorescence kinetic read. Potency, µM (titrated, usually from 57.3 µM), most hits filed as inhibitors. hit rate 0.54% among 240,000; also: nearly all actives have a fitted effect of over 30% in size
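50 nM RECQ1T1 preincubated 15 min with compound in Tris pH 8.0 buffer with MgCl2, DTT, Tween-20 and 2.5 ug/ml poly(dI-dC); started with 200 nM TAMRA/BHQ-2 forked duplex and 2 mM ATP. Unwinding read as fluorescence (525/598 nm), two reads 2 h apart.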
BLM helicase inh – blocks DNA unwinding by human BLM helicase. P54132. recombinant BLM DNA unwinding, fluorescence dequenching. Potency, µM (doses to about 56.1 µM), hits mostly inhibitors. hit rate 0.2% among 350,000; also: nearly all actives have a fitted effect of over 35% in size
KAT2A inh – blocks human GCN5L2 histone acetyltransferase; Q92830; GCN5L2 HAT assay, ThioGlo1 CoA-SH fluorescence; Potency, µM (top dose mostly 58.9 µM), hits mostly inhibitors; hit rate 0.21% among 390,000; AID 504327
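GCN5L2 (20 nM) in 50mM HEPES pH 7.5, 0.1mM EDTA, 0.01% Tween-20 preincubated 15 min with compounds at room temperature. Reaction started with H3(1-25) 75uM, acetyl-CoA 70uM, ThioGlo1 50uM; CoA-thiol fluorescence (Ex340/Em540) read at 0 and 20 min.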
APE1 inh – inhibitors of human APE1 endonuclease. P27695. recombinant APE1, TAMRA/BHQ-2 abasic DNA cleavage fluorescence. Potency, µM (series often up to 65.8 µM), hits mostly inhibitors. hit rate 0.35% among 350,000. AID 2517; also: nearly all actives have a fitted effect of over 55% in size
Target sequence (P27695 whole entry, looked up): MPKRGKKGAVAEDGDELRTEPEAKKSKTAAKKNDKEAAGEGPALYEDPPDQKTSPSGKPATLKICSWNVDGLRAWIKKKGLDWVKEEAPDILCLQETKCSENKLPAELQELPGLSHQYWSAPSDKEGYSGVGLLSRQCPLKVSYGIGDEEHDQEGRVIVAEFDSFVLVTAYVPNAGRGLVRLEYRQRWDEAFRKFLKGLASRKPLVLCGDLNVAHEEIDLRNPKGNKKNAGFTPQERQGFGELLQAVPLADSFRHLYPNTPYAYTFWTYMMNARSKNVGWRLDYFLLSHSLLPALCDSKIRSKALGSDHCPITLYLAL
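APE1 at 0.75 nM final was preincubated with compound 15 min at room temperature, then 50 nM double-stranded THF abasic-site substrate (5'-TAMRA/3'-BHQ-2) was added. Fluorescence (ex 525/em 598 nm) was read kinetically; third-minus-first read gave activity.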
WRN inhibitor – inhibitors of human WRN helicase | WRN helicase unwinding, fluorescent forked duplex, kinetic | Potency, µM (titrated, usually from 114 µM), actives largely listed as inhibitors | hit rate 0.46% among 360,000 | AID 651768; also: nearly all actives have a fitted effect of over 55% in size
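WRN at 20 nM final was preincubated with compound for 15 min at room temperature; reaction started with 100 nM forked duplex oligonucleotide carrying fluorophore and quencher plus 2 mM ATP (final). Unwinding followed kinetically by red fluorescence (ex 525/em 598 nm).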
ERG-DNA inh – inhibitors of human ERG Ets domain-DNA interaction; P11308; fluorescence polarization, His-ERG Ets domain / labelled DNA; Potency, µM (titrated, usually from 76.9 µM), actives largely listed as inhibitors; hit rate 0.028% among 370,000; active = well fitted inhibition curve with a large enough effect in the polarisation, with a control signal flat; inconclusive = small, poorly fitted or top-dose-only effect, or effect the other way, or a change in a side signal; inactive = no such curve, though single readings can be large or run the other way; the % refers to the polarisation;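 also: polarization taken with two DNA probes labelled with fluorescein and Texas red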
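His-tagged ERG Ets domain (1 uM in the protein solution; 300mM KCl, 50mM Tris-HCl, 1mM EDTA, 1mM DTT, pH 7.5) received compound, then a probe mix of 5 nM fluorescein-DNA and 100nM Texas-615-DNA. Fluorescence polarization was read for both dyes.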
RECQ1 inh conf – confirmation of human RECQ1 helicase inhibitors. shares compounds with RECQ1 inh-1. RECQ1 helicase DNA unwinding, fluorescence. Potency, µM (titrated, usually from 229 µM), usual class: inhibitors. hit rate 28% among 610; also: nearly all actives have a fitted effect of over 45% in size
RECQ1 ADP FP – displaces ADP in a fluorescence polarization counter-screen for RECQ1 hits; shares compounds with RECQ1 inh-1; ADP fluorescence polarization displacement counterscreen; Potency, µM (titrated, usually from 228 µM), hits mostly inhibitors; hit rate 27% among 530; also: nearly all actives have a fitted effect of over 45% in size
RECQ1 inh-2 – RECQ1 helicase inhibition confirmed, round 2; recombinant RECQ1 DNA unwinding, red fluorescence; hit rate 15% among 1,100; Potency, µM (top dose mostly 119 µM), most hits filed as inhibitors; shares compounds with RECQ1 inh-1; also: nearly all actives have a fitted effect of over 50% in size
Of the large screens only hits and unclear results are named; the others gave an inactive call (follow-up assays come after a bar, where shown). Only some compounds are listed: those with a hit (about 0.88% of all), similar ones and a draw of the others. Unless noted, calls follow the shape of the dose curve; as a rule, active = well fitted curve in the direction sought with a large enough effect; inconclusive = small, poorly fitted or top-dose-only effect, or another doubt; inactive = no such curve, though single readings can be large; an effect the other way counts as inactive or inconclusive.

COc1ccc(-n2c(=O)c(-c3cccs3)nc3cnc(N4CCNCC4)nc32)cc1	RECQ1 inh-1 inconclusive, KAT2A inh inconclusive, APE1 inh inconclusive (no result: WRN inhibitor, ERG-DNA inh) | RECQ1 inh-2 inactive
COc1ccccc1CCNC(=O)C(=O)NCC(c1ccco1)S(=O)(=O)c1ccc(F)cc1 (centres undefined)	none (no result: RECQ1 inh-1, APE1 inh, WRN inhibitor)
O=[N+]([O-])c1cc(S(=O)(=O)Nc2ccccc2)ccc1N1CCN(c2ccccc2)CC1	none
CCOC(=O)C1CCCN(C(=O)c2cc(C#N)cs2)CC1 (centres undefined)	none (no result: RECQ1 inh-1, BLM helicase inh, KAT2A inh, APE1 inh, ERG-DNA inh)
COc1ccc(NC(=O)CSc2nc(O)cc(=O)n2-c2ccccc2OC)cc1	RECQ1 inh-1 inconclusive | RECQ1 inh-2 inactive
Nc1cc(=O)[nH]c(SCC(=O)N2N=C(c3ccc(Cl)cc3)CC2c2ccco2)n1 (centres undefined)	RECQ1 inh-1 inconclusive | RECQ1 inh-2 inactive
O=[N+]([O-])c1ccc(S(=O)(=O)c2ccccc2)nc1	WRN inhibitor inconclusive (no result: RECQ1 inh-1)
CC[C@H](C)[C@H](NC(=O)[C@H](CCCNC(=N)N)NC(=O)[C@@H](NC(=O)[C@H](CCCNC(=N)N)NC(=O)[C@H](CCCCN)NC(=O)[C@H](CCCNC(=N)N)NC(=O)[C@@H](NC(=O)[C@H](CC(N)=O)NC(=O)[C@@H](N)CS)[C@@H](C)O)[C@@H](C)CC)C(=O)N[C@@H](CCC(N)=O)C(=O)N[C@@H](CCCNC(=N)N)C(=O)NCC(=O)N1CCC[C@H]1C(=O)NCC(=O)N[C@@H](CCCNC(=N)N)C(=O)N[C@@H](C)C(=O)N[C@@H](Cc1ccccc1)C(=O)N[C@H](C(=O)N[C@H](C(=O)N[C@H](C(=O)NCC(=O)N[C@@H](CCCCN)C(=O)O)[C@@H](C)CC)[C@@H](C)O)C(C)C	none (no result: WRN inhibitor, ERG-DNA inh)
CCOC(=O)N1CCC(NC(=O)c2cccc3c2C(=O)N(c2ccc(OC)cc2)C3)CC1	RECQ1 inh-1 11µM, BLM helicase inh inconclusive, KAT2A inh inconclusive, APE1 inh inconclusive | RECQ1 inh conf 14µM | RECQ1 ADP FP inactive
O=C(CSc1nnc(SCc2ccccc2Cl)s1)N/N=C/c1c[nH]c2ccccc12	none
CC(Cc1ccc(O)c(O)c1)C(C)Cc1ccc(O)c(O)c1 (centres undefined)	RECQ1 inh-1 2.2µM, APE1 inh inconclusive, WRN inhibitor 18µM (no result: KAT2A inh) | RECQ1 inh conf 45µM | RECQ1 ADP FP 8.9µM
CCOC(=O)c1c(N)n(-c2ccccc2CC)c2nc3ccccc3nc12	none (no result: RECQ1 inh-1, APE1 inh, WRN inhibitor)
C=CCOc1ccccc1/C=c1\sc2nc(=O)c(C)nn2c1=O	RECQ1 inh-1 inconclusive, APE1 inh inconclusive, WRN inhibitor inconclusive | RECQ1 inh-2 inconclusive
CCCn1c(CCC(=O)O)nc2cc(S(=O)(=O)N3CCCC3)ccc21	WRN inhibitor inconclusive | RECQ1 inh conf 112µM | RECQ1 ADP FP inconclusive
Cc1ccc2nc(NC(=O)C3CCN(S(=O)(=O)c4cc([N+](=O)[O-])ccc4Cl)CC3)sc2c1	RECQ1 inh-1 32µM, KAT2A inh inconclusive, APE1 inh inconclusive, WRN inhibitor inconclusive | RECQ1 inh-2 inconclusive
Cc1cc2cc(C(c3nnnn3Cc3ccco3)N3CCc4ccccc43)c(=O)[nH]c2cc1C (centres undefined)	RECQ1 inh-1 inconclusive, APE1 inh inconclusive | RECQ1 inh-2 inactive
CCOc1ccc(NC(=O)Cn2c(=O)cc(C)c3c(C)nn(-c4cccc(Cl)c4C)c32)cc1	none (no result: RECQ1 inh-1, APE1 inh, WRN inhibitor)
CCn1c(SC(C)C(=O)O)nc2sc3c(c2c1=O)CCC3 (centres undefined)	RECQ1 inh-1 inconclusive, APE1 inh inconclusive, WRN inhibitor 56µM | RECQ1 inh-2 inconclusive
CCCCn1c(CCC(=O)O)nc2cc(S(=O)(=O)N(CC)CC)ccc21	none | RECQ1 inh conf 89µM | RECQ1 ADP FP inactive
O=c1[nH]nc(-c2n[nH]c(=O)o2)o1	none (no result: RECQ1 inh-1, BLM helicase inh, KAT2A inh, APE1 inh, ERG-DNA inh)
OC1(C#CCN2CCOCC2)CCCCC1	none
COc1cc2cc3c4c(cc(OC)c(OC)c4c2cc1OC)CCN3C	RECQ1 inh-1 11µM, BLM helicase inh 4µM, APE1 inh inconclusive (no result: KAT2A inh, WRN inhibitor, ERG-DNA inh) | RECQ1 inh conf inconclusive | RECQ1 ADP FP inactive
CN(C)S(=O)(=O)c1ccc2c(c1)nc(CCC(=O)O)n2C	none | RECQ1 inh conf inactive | RECQ1 ADP FP 100µM
COc1ccc(C(=O)NCc2ccc3c(c2)cc(C)n3C)cc1	RECQ1 inh-1 inconclusive, APE1 inh inconclusive, ERG-DNA inh 32µM | RECQ1 inh-2 inactive
O=C1CCC[C@@H]2CC(NCc3ccc(Cl)c(Cl)c3)C[C@@H]3CCN1[C@H]23 (some centres undefined)	none (no result: WRN inhibitor, ERG-DNA inh)
CCCCn1c(SCC(=O)NCc2ccco2)nc2ccc(N3CCOCC3)cc2c1=O	RECQ1 inh-1 inconclusive | RECQ1 inh-2 inconclusive
O=C(Nc1ccccc1)N1CCCC2CCCCC21 (centres undefined)	KAT2A inh inconclusive
